# From PubChem
# In the library only some 5.9% were active in any assay of this set; here they are far more common.
# AHR activator – AHR activators, primary screen, cell-based, luminescence, luciferase reporter, human. Aryl hydrocarbon receptor (Homo sapiens), P35869. AHR-responsive luciferase reporter cells. activation, % at 5 µM. 320,000 tested, 2.5% active. AID 2796, 2010; in the data active = activation above about 47%;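 note: 0% = vehicle wells and 100% = reference agonist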
# NR0B1 inh – DAX1 (NR0B1) inhibitors, primary screen, cell-based, HEK293, Gal4-DAX1, luciferase luminescence; Nuclear receptor subfamily 0 group B member 1 (Homo sapiens), P51843; HEK293 Gal4-DAX1 luciferase reporter; inhibition, % at 6.75 µM; 340,000 tested, 0.99% active; AID 504766, 2011;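 active = inhibition above the mean over all tested compounds plus 3 SD, cut at about 4.2% in these data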;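 note: 0% = DAX1-transfected cells with DMSO and 100% = empty-vector control cells with DMSO; inhibition shows as a rise in luminescence from relieved DAX1 repression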
# HSF-1 act – HSF-1 activators, primary screen, NIH3T3-HGL cells, MG132 stress, luminescence, single point. NIH3T3-HGL HSF-1 luciferase reporter, 8 h; 100% = twice DMSO control signal. activation, % at 9 µM. 300,000 tested, 1.7% active;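 active = mean replicate activation of at least 50% with a set share of replicates each reaching 50%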;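 note: 0% = median of the neutral control wells and 100% = twice that signal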
# FXN GAA850 act – FXN promoter activators, primary screen, cell-based, luciferase luminescence, HEK293 lucGAA850 | HEK293 lucGAA850 FXN promoter luciferase reporter, 24 h; percent of 10 µM SAHA response | activation, % at 6 µM | 360,000 tested, 0.56% active;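 active = activation above the average of all compounds screened plus 3 SD, cutoff fixed separately per campaign, cut at about 7.5% in these data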;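 note: 0% = DMSO wells and 100% = 10 µM SAHA wells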
# HSF1 inhib – HSF1 inhibitors in luciferase reporter cells, primary screen, cell-based, NIH3T3, luminescence | 300,000 tested, 0.77% active | activity change, negative = inhibition, % at 7.5 µM (by protocol) | NIH3T3-HGL HSE-luciferase, MG132-induced, luminescence 8 h; active compounds read low | AID 2098, 2009;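 active = more than half of replicate wells show activity change below -50%, luminescence cut by over half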;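 note: luciferase reports HSF-1 transcriptional activity via heat shock element; 0% = median of DMSO wells and -100% = zero luminescence signal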
# HSP90 refold inh – HSP90 inhibitors, primary screen, cell lysate, luminescence; Heat shock protein HSP 90 (rabbit reticulocyte lysate; luciferase refolding); Rabbit reticulocyte lysate, luciferase refolding luminescence, 3 h; inhibition, % at 5.6 µM; 290,000 tested, 0.91% active; AID 1789, 2009;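 active = inhibition above the screen-wide mean plus 3 SD, computed separately per campaign, cut at about 16% in these data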;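 note: 0% = DMSO wells and 100% = 60 µM geldanamycin wells; inhibitors lower the luminescence because luciferase stays unfolded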
# HSP90 confirm – HSP90 inhibitors, confirmation, cell lysate, luminescence. 2,300 tested, 64% active. AID 1846, 2009. inhibition, % at 5.9 µM. rabbit reticulocyte lysate, luciferase refolding luminescence, 3 h. shares compounds with HSP90 refold inh; in the data active = inhibition above about 18%;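 note: 0% = vehicle wells and 100% = reference inhibitor wells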
# FLuc counter – firefly luciferase inhibitors, HSP90 counter-screen, confirmation, artefact control for HSP90 inhibitor project, biochemical, luminescence, triplicate; shares compounds with HSP90 refold inh; purified native firefly luciferase; inhibition, % at 5.9 µM; 2,300 tested, 48% active;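 active = inhibition above the mean inhibition of all tested sample wells plus 3 SD, cut at about 10% in these data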;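 note: 0% = DMSO with luciferase and 100% = wells lacking luciferase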
# Target sequence (P08659 whole entry, looked up): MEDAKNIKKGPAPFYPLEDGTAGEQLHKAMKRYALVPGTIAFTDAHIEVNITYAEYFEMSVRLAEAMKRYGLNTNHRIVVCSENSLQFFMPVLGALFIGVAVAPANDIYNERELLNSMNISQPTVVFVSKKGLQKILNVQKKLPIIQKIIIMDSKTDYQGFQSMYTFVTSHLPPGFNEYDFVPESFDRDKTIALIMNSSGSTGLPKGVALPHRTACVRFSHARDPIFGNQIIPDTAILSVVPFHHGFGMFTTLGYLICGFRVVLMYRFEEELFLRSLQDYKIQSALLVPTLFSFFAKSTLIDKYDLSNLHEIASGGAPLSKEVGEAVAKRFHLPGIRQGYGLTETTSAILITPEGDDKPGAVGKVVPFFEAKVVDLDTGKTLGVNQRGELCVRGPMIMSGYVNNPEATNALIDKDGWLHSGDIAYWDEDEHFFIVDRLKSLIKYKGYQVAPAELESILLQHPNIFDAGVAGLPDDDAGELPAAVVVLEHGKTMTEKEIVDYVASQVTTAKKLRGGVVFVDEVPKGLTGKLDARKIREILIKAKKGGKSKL
# An asterisk follows results filed as active; nt = no result given.
SMILES,AHR activator,NR0B1 inh,HSF-1 act,FXN GAA850 act,HSF1 inhib,HSP90 refold inh,others
CC1CN=C(NC(C)c2ccccc2)S1 (configuration not stated),-2.1,-0.1,4.7,4.5,-0.7,17.2*,HSP90 confirm=-4.4;FLuc counter=-8.4
CCC(=NCCCn1ccnc1)c1c(O)n(Cc2ccccc2)c(=O)[nH]c1=O,47.5*,0.2,6.9,0.3,6.8,1.6,
Cc1cc(/C=C2\C(=O)NC(=O)N(c3ccc(Br)cc3)C2=O)c(C)n1C,64.2*,-0.3,20.9,2.5,12.6,-3.1,
Nc1c(C(=O)NCc2ccco2)c2nc3ccccc3nc2n1Cc1ccccc1,4.1,-0.3,-24.4,1.6,-0.8,6.4,
CN(C)CCc1nc2ccccc2c(=O)n1-c1ccccc1,8.8,nt,81.1*,nt,32.9,-0.6,
CC1=CC2OC3CC4OC(=O)C=CC=CC(=O)OCCC(C)C(O)C(=O)OCC2(CC1O)C4(C)C31CO1 (configuration not stated),nt,-6.7,92.4*,-15.0,92.4*,nt,
Cc1noc(C)c1COc1ccc(C(=O)NCC2(N(C)C)CCCCC2)cc1,nt,2.6,nt,2.9,nt,nt,
CCOC(=O)C1CCN(/C=C2/C(=O)NC(=O)N(c3ccc(OCC)cc3)C2=O)CC1,-0.9,1.4,nt,-1.3,nt,23.7*,HSP90 confirm=-1.8;FLuc counter=-4.5
Cc1ccc(OCCOc2cccc(C=C3C(=O)NC(=O)NC3=O)c2)cc1,-0.8,-3.4,4.3,3.4,-4.9,30.4*,HSP90 confirm=44.6*;FLuc counter=14.3*
CCOC(=O)c1c(N)n(Cc2ccco2)c2nc3ccccc3nc12,75.3*,-0.1,nt,-0.9,nt,-1.9,
COCC(C)OC(=O)c1c(N)n(Cc2ccco2)c2nc3ccccc3nc12 (configuration not stated),62.6*,0.1,-4.1,2.0,-4.3,1.9,
N/C(=N\[N+](=O)[O-])NCCCC(NC(=O)CNC(=O)c1ccccc1)C(=O)O (configuration not stated),0.3,0.4,-21.8,1.0,-0.8,1.2,
O=[N+]([O-])c1ccc(NC2CCCC2)c2ccncc12,9.9,-0.9,-5.8,-1.1,-9.6,-4.0,
COP(=O)(OC)C(NC(=O)/C=C/c1ccccc1)C(Cl)(Cl)Cl (configuration not stated),11.9,-0.2,10.8,1.9,8.6,-4.3,
CC(O)C1C=CC=CC(=O)OC2CC3OC4C5OC5(C)CCC4(COC(=O)C4OC4(C)C(O)CO1)C2(C)C31CO1 (configuration not stated),nt,-6.7,90.9*,-15.4,90.9*,nt,
COc1cc2c(cc1OC)C13CCN4CC5=CCOC(CC(=O)O)C(C5CC41)C3N2 (configuration not stated),nt,5.7*,nt,2.1,nt,nt,
CC(C)OC(=O)c1c(N)n(CC2CCCO2)c2nc3ccccc3nc12 (configuration not stated),3.7,-1.2,5.6,0.0,2.4,16.2*,
CN(C)c1ccc([N+](=O)[O-])c([N+](=O)[O-])c1,nt,4.4*,nt,2.1,nt,nt,
CCCc1nc2ccccc2c(=O)n1-c1ccc(OC)cc1,0.2,0.8,0.2,1.1,-9.0,-1.7,
CN(C)C(=O)Oc1ccc(-c2cn3cc(Cl)ccc3n2)cc1,-4.7,-0.6,26.6,4.6,16.3,32.5*,HSP90 confirm=33.6*;FLuc counter=21.4*
N#CC(c1ccccc1)N1CCOCC1 (configuration not stated),-1.7,-1.3,-10.3,0.1,-4.0,8.0,
Cc1cccc(CN2CCCN(Cc3ccc(Cl)cc3)S2(=O)=O)c1,0.3,0.2,0.5,-0.7,1.3,0.4,
CCN1CCN(c2nc3ccccc3s2)CC1,-2.5,1.1,44.7,6.5,12.5,2.4,
N=C1c2ccccc2CN1NC(=O)c1ccco1,2.1,1.5,nt,0.1,nt,nt,
COc1ccccc1N1CCN(CCc2ccccc2)CC1,2.3,0.7,-6.2,0.9,-9.8,2.9,
SMILES,AHR activator,NR0B1 inh,HSF-1 act,FXN GAA850 act,HSF1 inhib,HSP90 refold inh,others
CN(N)N=Nc1nc2c([nH]1)c(=O)n(C)c(=O)n2C,1.3,-0.5,10.0,-0.2,2.7,3.4,
Cc1ccc(CN2CCCN(Cc3ccc(C)cc3)S2(=O)=O)cc1,-0.2,0.6,1.3,0.5,-0.9,18.0*,HSP90 confirm=7.3;FLuc counter=-1.4
Cc1ccccc1NC(=S)NC(NC(=O)CF)C(Cl)(Cl)Cl (configuration not stated),3.2,5.6*,-18.5,3.4,-6.6,3.2,
CCOc1cccc(N2C(=O)/C(=C/c3ccco3)C(=O)NC2=S)c1,3.6,1.8,-1.2,0.8,-2.6,32.2*,HSP90 confirm=6.6;FLuc counter=18.7*
O=C(CCS(=O)(=O)c1ccc(Br)cc1)N1CCC2(CC1)OCCO2,2.1,0.2,nt,0.8,nt,77.7*,HSP90 confirm=-4.6;FLuc counter=-11.3
Cc1cccc(-n2c(/C=C/c3ccccn3)nc3ccccc3c2=O)c1,1.7,-0.3,20.1,1.3,-2.5,-1.8,
CCCc1nc2ccccc2c(=O)n1-c1ccccc1OC,2.9,-0.9,25.3,-0.7,11.7,0.3,
Oc1ccc2c3c1O[C@H]1[C@@H](O)CC[C@@]4(O)[C@@H](C2)N(CC2CCC2)CC[C@]314,-1.1,1.3,-4.1,0.9,-2.6,nt,
CC(C)CCOC(=O)c1c(N)n(CC2CCCO2)c2nc3ccccc3nc12 (configuration not stated),28.6,-0.6,16.3,-0.7,3.2,2.4,
NC(N)=Nc1ccc2[nH]c3c(c2c1)C[C@@]1(O)[C@H]2Cc4ccc(O)c5c4[C@@]1(CCN2CC1CC1)[C@H]3O5,14.3,-0.6,nt,11.2*,nt,nt,
COc1ccccc1OCCCn1cc(C=O)c2ccccc21,-3.5,-1.0,29.8,6.4,2.6,18.1*,HSP90 confirm=21.5*;FLuc counter=-18.1
CN(C)c1ccc(/C=C2\C(=O)NC(=O)N(CCc3ccc(F)cc3)C2=O)cc1,-2.4,5.5*,-0.4,-1.3,-0.2,0.2,
O=C(c1ccc(CS(=O)(=O)c2ccc(Br)cc2)o1)N1CCC2(CC1)OCCO2,2.8,0.5,6.6,1.3,0.6,0.8,
Cc1c(C=O)c2ccccc2n1Cc1ccc([N+](=O)[O-])cc1,-3.8,-0.2,-3.1,3.3,2.9,4.4,
NC(Cc1nc2ccccc2[nH]1)c1ccc(Cl)cc1 (configuration not stated),-6.5,2.9,87.5*,2.9,65.1,0.5,
Cn1c(=O)[nH]c2nncnc2c1=O,1.8,1.2,-5.4,0.1,-3.3,nt,
COc1ccc(C2=NCC(=S)Nc3ccc(Cl)cc32)cc1OC,-2.4,0.9,17.3,3.2,8.8,nt,
CSc1nnc(C2CCNCC2)n1C,3.0,-0.8,5.3,1.3,-5.7,6.6,
